Screens as filed in PubChem BioAssay.
Shown are actives, neighbours in structure and some others; about 9.9% of the full set was active somewhere.
Tau ThT inhib = tau fibrillization inhibition (ThT binding); Potency, µM (series often up to 57.4 µM), inactives show at the top dose activity, negative = inhibition, actives largely listed as inhibitors; P10636; hit rate 2.1% among 270,000; AID 1460; recombinant tau K18 P301L, heparin-induced fibrillization, ThT fluorescence; active means well fitted curve in the direction sought with a large enough effect; inconclusive means small, poorly fitted or top-dose-only effect, or another doubt; inactive means no such curve, though single readings can be large; an effect the other way counts as inactive or inconclusive; further: nearly all actives have a fitted effect of over 55% in size
Target sequence (P10636 561-689 P618L limits assumed): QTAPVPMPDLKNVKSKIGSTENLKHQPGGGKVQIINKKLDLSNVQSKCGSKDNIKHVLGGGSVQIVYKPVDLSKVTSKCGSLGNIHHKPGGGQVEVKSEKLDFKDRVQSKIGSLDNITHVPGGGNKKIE
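Aggregation was driven by heparin (20 uM final) acting on recombinant tau […] bearing P301L in 100 mM sodium acetate pH 7; fibrils were detected with Thioflavin T.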
Tau FP inhib = inhibitors of human tau fibril formation. K18 P301L tau heparin fibrillization, Alexa594 FP, 6 h. Potency, µM (series often up to 57.7 µM), for the others: at the top dose activity, negative = inhibition, actives largely listed as inhibitors. hit rate 0.39% among 280,000. AID 1468; active means well fitted curve in the direction sought with a large enough effect; inconclusive means small, poorly fitted or top-dose-only effect, or another doubt; inactive means no such curve, though single readings can be large; an effect the other way counts as inactive or inconclusive; further: nearly all actives have a fitted effect of over 55% in size
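Recombinant K18 P301L […], labeled with Alexa 594 at 0.24 uM over 15 uM unlabeled; heparin inducer 20 uM final; 37 C, 6 hr; FP endpoint.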
HPGD block = inhibitors of human 15-hydroxyprostaglandin dehydrogenase (HPGD) | P15428 | purified HPGD, NADH fluorescence kinetic, PGE2 substrate | Potency, µM, without a hit: at the top dose activity change, negative = inhibition, hits mostly inhibitors | hit rate 4.3% among 150,000 | AID 894
Target sequence (P15428 whole entry, looked up): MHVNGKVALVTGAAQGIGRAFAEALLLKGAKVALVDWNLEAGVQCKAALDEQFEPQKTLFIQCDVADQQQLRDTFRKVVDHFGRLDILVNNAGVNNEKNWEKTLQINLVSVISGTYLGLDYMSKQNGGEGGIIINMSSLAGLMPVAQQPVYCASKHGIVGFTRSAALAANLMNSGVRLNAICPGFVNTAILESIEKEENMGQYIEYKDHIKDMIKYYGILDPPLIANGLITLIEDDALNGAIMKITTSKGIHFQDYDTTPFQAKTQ
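20 nM HPGD preincubated 15 min at room temperature with compound in 50 mM Tris-HCl pH 8, 0.01% Tween 20. Started with 1 mM NAD+ and 30 uM prostaglandin E2; NADH fluorescence (360/450 nm) read 5 times over 30-s intervals, last minus first.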
JMJD2E inh = inhibitors of human JMJD2E histone demethylase | AID 2147 | hit rate 1.6% among 230,000 | JMJD2E catalytic domain, FDH-coupled NADH fluorescence (FDH is formaldehyde dehydrogenase) | Potency, µM (series often up to 57.1 µM), for the others: at the highest dose activity change, negative = inhibition, most hits filed as inhibitors;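 further: 0% = wells with enzyme and -100% = buffer wells without enzyme; nearly all actives have a fitted effect of over 50% in size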
Target sequence (B2RXH2 1-337 limits assumed): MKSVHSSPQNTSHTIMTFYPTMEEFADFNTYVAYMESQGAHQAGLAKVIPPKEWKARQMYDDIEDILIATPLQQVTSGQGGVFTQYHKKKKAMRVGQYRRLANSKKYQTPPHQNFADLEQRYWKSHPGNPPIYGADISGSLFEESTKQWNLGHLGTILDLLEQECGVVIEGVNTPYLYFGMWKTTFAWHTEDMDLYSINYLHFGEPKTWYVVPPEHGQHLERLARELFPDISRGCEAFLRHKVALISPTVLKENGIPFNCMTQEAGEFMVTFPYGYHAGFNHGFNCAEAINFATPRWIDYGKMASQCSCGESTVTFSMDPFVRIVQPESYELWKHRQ
ALDH1A1 inh = blocks purified human ALDH1A1 activity; Purified ALDH1A1, NADH fluorescence, propionaldehyde substrate; Potency, µM (highest dose often 75.3 µM), without a hit: at the top dose activity, negative = inhibition, most hits filed as inhibitors; hit rate 7.3% among 220,000; AID 1030;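 further: plate controls were no enzyme wells and a reference inhibitor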
Tau fluor counter = counter-screen for tau fibril formation inhibitors | tau K18 P301L (four-repeat tau fragment) Alexa594 fluorescence, heparin fibrillization | Potency, µM (titrated, usually from 57.7 µM), for inactives: at the top dose activity change, negative = decrease | hit rate 0.93% among 280,000; active means well fitted curve in the direction sought with a large enough effect; inconclusive means small, poorly fitted or top-dose-only effect, or another doubt; inactive means no such curve, though single readings can be large; an effect the other way counts as inactive or inconclusive; further: nearly all actives have a fitted effect of over 55% in size
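Human K18 P301L tau (15 uM unlabeled plus 0.24 uM Alexa 594-labeled, final) in 100 mM sodium acetate pH 7 was mixed with compound and 20 uM heparin and incubated 6 hr at 37 C.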
* hit, by the source's call; ? = inconclusive; . = no result given; [ ] = another dose, or the depositor's remark. Unless noted, the call rests on the fitted dose curve; in most records, active means well fitted inhibition curve with a large enough effect (not every such curve was filed as active); inconclusive means small, poorly fitted or top-dose-only effect, or another doubt; inactive means no such curve, though single readings can be large or run the other way. Unless noted, on the % scale 0 is the no-effect control and ±100 the full control effect; potency means the concentration at half of the fitted maximal effect.

SMILES | Tau ThT inhib | Tau FP inhib | HPGD block | JMJD2E inh | ALDH1A1 inh | Tau fluor counter
CC(C)(C)C(=O)COC(=O)c1cc(-c2cccnc2)nc2ccccc12 | -2% | 1% | . | ? | ? | -17%
Cc1cc2c(cc1S(=O)(=O)CCC(=O)N1CCN(c3ccccc3)CC1)OCC(=O)N2 | ? | 8% | . | . | . | -14%
CC(C)(C)c1cnnn1-c1ccc(/C=N/Nc2ccc([N+](=O)[O-])cc2)cc1 | ? | ? | -18% | -11% | ? | ?
O=C(CSc1nc2ccc(NC(=O)CSc3nnnn3-c3ccccc3)cc2s1)Nc1ccccc1 | -1% | -1% | ? | -2% | ? | -2%
O=C(COc1ccccc1Cl)Nc1ccc2nc(SCC(=O)N3CCOCC3)sc2c1 | 1% | -4% | . | . | . | -4%
CCCc1nc(SCC(=O)c2ccc(OC)cc2)c2ccccc2n1 | ? | -15% | . | -9% | 10µM* | -15%
CN(C)c1ccc(-n2cccc2/C=C/[N+](=O)[O-])cc1 | ? | -2% | . | -11% | ? | ?
CCCCn1c(SCC(=O)NCc2ccco2)nc2cc(S(N)(=O)=O)ccc21 | 2% | 2% | ? | 1% | 14µM* | 7%
CC(C)(C)c1ccc(C(=O)NC2(C(F)(F)F)C(=O)Nc3c2c(=O)[nH]c(=O)n3-c2ccccc2)cc1 (stereo not given) | -2% | 2% | . | . | . | -4%
COc1ccc(CCN2C(=O)CC(Cc3ccccc3)C2=O)cc1OC (stereo not given) | . | 4% | . | 6% | . | -6%
COc1cc(C2Nc3cccc4cccc(c34)N2)cc(OC)c1OC(C)=O | ? | 4% | -12% | -6% | ? | ?
Cc1ccc2cc(C(c3nnnn3C3CCCC3)N(Cc3ccccc3)Cc3ccco3)c(=O)[nH]c2c1 (stereo not given) | -18% | -11% | ? | ? | ? | -2%
O=C(Nc1ccc(-c2csc(Nc3ccc(Cl)cc3)n2)cc1)c1cccc(C(F)(F)F)c1 | ? | 4% | . | ? | . | 4µM*[quencher]
O=C(Nc1ccc(Cl)cc1)c1ccc2c(c1)N(Cc1ccccc1)C(=O)c1ccccc1S2(=O)=O | 5% | ? | . | . | . | ?
O=C(NC(=S)Nc1ccccc1N1CCCC1)c1ccc(F)cc1 | -6% | 1% | . | -1% | 7.5µM* | -10%
CCn1c2ccccc2c2cc(NC(=O)Cc3ccc(S(=O)(=O)N4CCOCC4)s3)ccc21 | ? | 13% | -7% | 0% | -9% | 7.9µM*[quencher]
NS(=O)(=O)c1ccc(NC(=S)Nc2ccn(Cc3cccc4ccccc34)n2)cc1 | 14% | ? | . | -2% | 13µM* | -12%
Cc1c(O)c(CN2CCCC2)cc2c3c(c(=O)oc12)CCC3 | 13µM* | ? | ? | ? | ? | -22%
CN1CCN(c2ccccc2NC(=O)c2ccc([N+](=O)[O-])cc2Cl)CC1 | ? | -7% | . | -1% | -2% | -26%
Cc1cc(/C=N/O)c(C)n1-c1cccc(Cl)c1 | ? | 3% | . | -3% | 14µM* | -16%
Cc1ccc(C2C(C(=O)c3cc4ccccc4o3)=C(O)C(=O)N2CCN2CCOCC2)o1 (stereo not given) | ? | -14% | -24% | ? | 14µM* | -20%
CCCN(CC(=O)Nc1ccccc1C)C(=O)CCl | -5% | 0% | . | 3% | ? | 1%
COCCn1c(SCC(=O)N2CCCCC2)nc2ccccc2c1=O | 8% | -1% | -23% | 3% | 10µM* | -1%
Nc1nc(O)c2ncn([C@H]3CC[C@@H](CO)O3)c2n1 | -7% | -6% | -14% | 2% | 4% | -5%
O=C(C1=C(O)C(=O)N(CCN2CCOCC2)C1c1cccnc1)c1cc2ccccc2o1 (stereo not given) | -18% | 3% | -11% | ? | 35µM* | -7%
SMILES | Tau ThT inhib | Tau FP inhib | HPGD block | JMJD2E inh | ALDH1A1 inh | Tau fluor counter
CCN(CC)Cc1cc(O)c(CN(CC)CC)cc1O | 11µM* | ? | . | ? | ? | ?
Cc1c(CN(C)C)c2c(n1Cc1ccccc1)C(=O)c1ccc(Br)cc1-2 | 16µM* | 13% | -4% | -1% | 10µM* | ?
Cc1cc(N2CCN(c3ccccc3)CC2)n2ncnc2n1 | ? | -2% | . | 2% | 5% | -19%
Cc1cc(C)n2nc(SCc3nnc(SCc4ccccc4Cl)s3)nc2n1 | -13% | 5% | 28µM* | -7% | 8% | -7%
NC(=O)c1c(N)sc2c1CCCC2 | 22µM* | ? | 32µM* | ? | 13µM* | -25%
N/C(=N/OS(=O)(=O)c1ccc([N+](=O)[O-])cc1)c1ccncc1 | ? | -11% | . | -25% | 32µM* | -7%
CC(C)(C)C(=O)N1CCc2cc(-c3csc(N)n3)ccc21 | ? | 9% | -23% | -3% | -2% | -16%
O=C(NCc1ccccc1Cl)c1ccc(NC(=O)c2nsc3ccccc23)cc1 | 2% | ? | . | . | . | -26%
CC(=O)Nc1ccc(-c2csc(Nc3cc(C)ccn3)n2)cc1 | 7.1µM* | 8% | . | -15% | -11% | 16µM*[quencher]
COc1cc(C(=O)N2CCN(C(=O)c3ccco3)CC2)cc(OC)c1OC | 10% | -5% | -4% | 3% | ? | 6%
CC(OC(=O)CNC(=O)c1ccc2c(c1)OCO2)C(=O)NCCC1=CCCCC1 (stereo not given) | -6% | 0% | 18µM* | -4% | 3% | -2%
C=CCOc1c(Br)cc(/C=N/n2c(CC)n[nH]c2=S)cc1Br | -24% | 6% | 3.2µM* | -2% | 8% | -12%
CCOC(=O)c1ccc(NC(=O)CSc2nc(C)cc(=O)[nH]2)cc1 | ? | -1% | 28µM* | -1% | -3% | -20%
O=C(NCCOC12CC3CC(CC(C3)C1)C2)c1cccc(Br)c1 | -15% | 5% | -9% | 2% | 7.1µM* | -10%
COc1ccc(-c2cc(C(=O)OCC(=O)c3ccc(C)c([N+](=O)[O-])c3)c3ccccc3n2)cc1 | 7% | -5% | ? | 1% | -3% | 0%
O=C(Nc1ccc(Cl)cc1)Nc1ccc(N2CCCC2)c(S(=O)(=O)Nc2ccccc2Cl)c1 | -8% | ? | -7% | ? | -5% | 2.8µM*[quencher]
COc1ccc2[nH]cc(CCNc3ncnc4ccc(-c5cccc(C#N)c5)cc34)c2c1 | . | . | . | . | -7% | .
Cc1cccc(N2CCN(C(=O)c3c(C)oc4ncnc(N5CCCCC5)c34)CC2)c1C | ? | 1% | . | . | . | -9%
COC(=O)C1=C(C(=O)OC)[C@@H]2N(Cc3ccccc3)c3ccccc3[C@@]23C[C@@H](C(=O)OC)N(S(=O)(=O)c2ccc4c(c2)OCCN4C)C3=N1 | 3%[11.5 µM] | 6%[11.6 µM] | -7% | 4%[11.4 µM] | -2%[13.5 µM] | -8%[11.6 µM]
OC1(c2ccccc2F)CCN(Cc2nnnn2Cc2ccc(F)cc2)CC1 | 2% | 0% | . | -1% | 0% | 0%
COc1ccc(CNC(=S)Nc2ccc(OC)cc2)cc1 | 1% | 2% | -17% | -3% | ? | -3%
Cc1ccc(S(=O)(=O)N(C)CC(=O)OCC(=O)c2c(N)n(C)c(=O)n(C)c2=O)cc1 | 3% | -14% | . | 7% | -1% | -7%
